Screening data as filed in PubChem.
HBB splice mod: qHTS Assay for Modulators of Hemoglobin Beta Chain Splicing. AID 925, 2007. Potency, µM (highest dose often 46.1 µM), for inactives: at the top dose activation, actives largely listed as activators. HBB splicing reporter cell assay, activation; EGFP reporter with mutant IVS2-654 intron; response scale: normalised to 500 nM splice-correcting PNA. 65,000 compounds, 0.06% hits; further: potency means the concentration at half of the fitted maximal effect; 0% is about no effect
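HeLa cells stably expressing EGFP interrupted by mutant beta-globin intron 2 (IVS2-654), 500/well in 2% FCS. Treated with compound for 2 days at 37C. Splicing correction scored as total well GFP intensity (488 nm excitation, 500-520 nm emission); 500 nM antisense PNA served as control.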
CRE Fsk mod: Cell signaling CRE-BLA (Fsk stim); CHO CRE-bla reporter (cAMP response element driving beta-lactamase), forskolin EC10, beta-lactamase ratio; Potency, µM (top dose mostly 38.2 µM), without a hit: top-dose activity change, negative = inhibition, most hits filed as activators; AID 662, 2007; 71,000 compounds, 2.5% hits; active means well fitted activation curve with a large enough effect in the signal ratio, with a control signal flat, not every such curve was filed as active; inconclusive means small, poorly fitted or top-dose-only effect, or effect the other way, or a change in a side signal; the % refers to the signal ratio; further: potency means the concentration at half of the fitted maximal effect; % of control where 0% means no effect
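qHTS titration format; CRE-bla CHO reporter; stimulus EC10 NKH 477, a water-soluble forskolin. Read: CCF4 460/530 nm ratio. Potency expressed as AC50 for activators or inhibitors.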
IkB sig inh: IkB Signaling. 110,000 compounds, 0.04% hits. ABC-DLBCL IkBa-CBG/CBR dual luciferase ratio, 4 h; response scale: scaled: untreated 0%, proteasome inhibitor 100%. Potency, µM (doses to about 57.1 µM), for the others: at the highest dose IkBa stabilization activation. AID 445, 2006; active means well fitted curve in the direction sought with a large enough effect in the signal ratio, not every such curve was filed as active; inconclusive means small, poorly fitted or top-dose-only effect, or a change in a side signal; the % refers to the signal ratio;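 further: potency means the concentration at half of the fitted maximal effect; the direction sought is a rising ratio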
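Curves were fitted separately to fusion (green), unfused (red) and ratio luminescence, then classed by r2, magnitude and activity. Cells: OCI-Ly3, 4 h compound plus doxycycline at 37C; 10 uM MG-132 defined full response.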
GFP derepression: qHTS Assay for Epigenetic Modulators. 68,000 compounds, 0.09% hits. Potency, µM (top dose mostly 46.1 µM), for the others: at the top dose GFP derepression (activation). mouse C127i GFP locus derepression, cytometry, 30 h; further: % of control where 0% means no effect
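Derepression screen: silenced CMV-GFP reporter in murine C127i cells, 30 h compound incubation at 37 C, washed cells imaged by laser-scanning cytometer to enumerate GFP-expressing objects of 20 to 120 um.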
ERK AVP block: qHTS Assay for Inhibitors of the ERK Signaling Pathway using a Homogeneous Screening Assay | HEK293-V1b, vasopressin-stimulated pERK AlphaScreen | Potency, µM (highest dose often 57.5 µM), inactives show at the highest dose activity, negative = inhibition, hits mostly inhibitors | 72,000 compounds, 0.99% hits; further: potency means the concentration at half of the fitted maximal effect; on the % scale 0 is the no-effect control and ±100 the full control effect; nearly all actives have a fitted effect of over 55% in size
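Overnight-seeded V1b-HEK293 cells in 1% FBS got compound, then vasopressin (25 nM final, 5 min, 37C), then lysis buffer. AlphaScreen detection of phospho-ERK; activity normalized to basal and full-stimulation controls.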
Numbers without * were called inactive; ? = inconclusive; nt = no result given; [ ] = dose if it differs, or a comment. Only a selection was taken, and hits are over-represented in it overall. Unless noted, the call rests on the fitted dose curve; in most records, active means well fitted curve in the direction sought with a large enough effect; inconclusive means small, poorly fitted or top-dose-only effect, or another doubt; inactive means no such curve, though single readings can be large; an effect the other way counts as inactive or inconclusive.

SMILES	HBB splice mod	CRE Fsk mod	IkB sig inh	GFP derepression	ERK AVP block
CCn1nc(NC(=O)c2ccncc2)c2cc3cccc(C)c3nc21	3%[57.5 µM]	5µM*	1%	0%	-10%
O=C(NCCCN1CCN(c2ccccc2F)CC1)c1ccc2nc(CCc3ccccc3)oc2c1	nt	nt	2%	nt	nt
Cc1ccc(NC(=O)C2CCCN(C(=O)c3cnn(-c4ccccc4)c3-n3cccc3)C2)cc1 (configuration not stated)	nt	nt	2%	nt	nt
COc1ccc(CNc2nc(-c3ccc4c(c3)OCO4)nc3ccccc23)c(OC)c1	-1%	?	1%[11.4 µM]	3%[9.22 µM]	-10%
Cc1cc(=O)cc2oc3cc(N)c(-c4c(C)cc(O)cc4O)c(C)c3nc1-2	nt	nt	nt	nt	-24%
COC(=O)c1ccc(Cn2cnc3c(cnn3-c3ccc(F)cc3)c2=O)o1	-2%	?	-1%	-4%	-13%
CC1(C)O[C@@H]2O[C@H]([C@H](O)CO/N=C3/[C@H]4O[C@@H]4[C@@H](O)[C@H]4[C@H]3CCn3c(=O)n(-c5ccccc5)c(=O)n34)[C@@H](O)[C@@H]2O1	0%[9.22 µM]	nt	nt	nt	19%[11.5 µM]
CCN(CC)CCCNC(=O)c1ccc2c(c1)sc1nc(-c3ccc(C)cc3)cn12	nt	nt	1%	nt	nt
N#CCCn1c(=O)c(CCc2ccccc2)nc2cnc(N3CCOCC3)nc21	-1%	3.2µM*	-5%[11.4 µM]	2%[9.22 µM]	?
CCOc1ccc(-c2cc(CCCC(=O)NCc3cccnc3)no2)cc1	-1%	4%	?	-2%	13µM*
COc1ccc(-c2nnc3sc(-c4cccs4)nn23)cc1OC	0%[57.5 µM]	2.5µM*	-4%	4%	?
CCn1c(SCC(=O)Nc2nc3ccccc3s2)nnc1-c1ccc(OC)cc1	2%	-2%	-2%	2%	18%
Cc1ccc(-c2[nH]nc3c2C(c2cccnc2)C(C#N)=C(N)O3)cc1 (configuration not stated)	5%[0.369 µM]	?	5%	2%	13µM*
CCCCCCCCCCCCC(=O)N1CCCC[C@H]1CNC(=O)[C@@H](N)CCCCN	nt	-6%	0%	1%	0%
Cc1occc1-c1nnc(SCC(=O)N2CCOCC2)o1	3%	0%	-1%	-1%	-4%
CSc1nc2ccccc2n1C(=O)NC1CCCCC1	1%[0.369 µM]	-8%	0%	-2%	?
O=c1oc2c(CN3CCOCC3)c(O)ccc2c2c1CCCC2	0%[57.5 µM]	10µM*	-1%	0%	-8%
COc1ccc(-c2nc3cnc(OC)nc3n(Cc3cccs3)c2=O)cc1	0%	?	-2%[11.4 µM]	3%[9.22 µM]	-7%
CCCn1c(-c2ccc(F)cc2)nc2c(NCCCCN3CCCC3)nc(C)nc21	0%	?	nt	nt	-1%
CCCC1(c2ccccc2)NC(=O)N(CC(=O)c2[nH]c(C)c(C(=O)OCC)c2C)C1=O (configuration not stated)	0%[57.5 µM]	10µM*	?	1%	5%
CCN(CC)S(=O)(=O)c1cc(C(=O)Nc2nncs2)c(Cl)cc1Cl	0%	?	6%	0%	32µM*
CSc1ncccc1C(=O)OCC(=O)Nc1cc(C(F)(F)F)ccc1N1CCOCC1	-1%[57.5 µM]	13µM*	?	-4%	11%
COc1ccc(-c2nnc(CSc3ncnc4sc5c(c34)CCC5)o2)cc1OC	nt	2.5µM*	1%	5%	9%
Cc1c(C(=O)N2CCN(c3ccccn3)CC2)oc2ccccc12	-2%	?	?	3%	-25%
O=c1c(CCc2ccccc2)nc2cnc(N3CCOCC3)nc2n1-c1ccccc1	-1%	7.9µM*	-2%[11.4 µM]	-5%[9.22 µM]	16%
